Results taken from PubChem BioAssay AID651965 (National Center for Advancing Translational Sciences (NCATS), 2013).
Among all 340,000 compounds or so, about 6,400 (1.9%) were called active. Roughly 4% stayed inconclusive and do not appear here. The call rests on the fitted dose curve; in most records, active means well fitted falling curve with a large enough effect; inconclusive means small, poorly fitted or top-dose-only effect; inactive means no such curve, though single readings can be large or run the other way. The list comes from a sample in which actives are over-represented; it also holds similar structures and randomly drawn compounds.

target: ATP-dependent Clp protease proteolytic subunit (Bacillus subtilis (strain 168)) (UniProt P80244); experiment: qHTS Assay for Activators of ClpP; further: the source files actives as falling curves though it sought activators and does not explain the sign; nearly all actives have a fitted effect of over 65% in size; details: purified B. subtilis ClpP, FRET peptide cleavage, 20 min; series mostly up to 57.5 µM; activity change, negative = active: at the top concentration
Method in brief: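 Buffer: 100 mM Tris/HCl pH8, 100 mM KCl, 0.05% low protease BSA, 2.5% glycerol, 0.01% Tween-20. ClpP 10 microg/mL final; 20 min RT; delta FRET normalized to ADEP and DMSO controls.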
Potency means the concentration at half of the fitted maximal effect.

Activity change, negative = active, inactive:
CCOC(=O)N1CCC(NC(=O)Cc2cn(C)c3ccccc23)CC1 -21%
CCCCCCCNc1ccc(/C=C/c2ccnc3ccccc23)cc1 -0.676%
CCCNC(=S)N1CCC(NC(=O)C23CC4CC(CC(C4)C2)C3)CC1 1.09%
CC(=O)Oc1ccc(Cn2c(C)c(C(=O)NCc3ccc(C#N)cc3)sc2=O)cc1 -2.06%
C(=Nc1ccc(/C=C/c2ccnc3ccccc23)cc1)Nc1ccc(/C=C/c2ccnc3ccccc23)cc1 -6.68%
CCc1nc2ccc(C(=O)Nc3cc(-c4ccccc4)ccc3OC)cn2c1N(CC)CC(=O)N(C)C 4.3%
OC[C@H]1O[C@@H](c2nc(-c3nc(-c4ccc(F)cc4)no3)cs2)[C@H](O)[C@@H](O)[C@H]1O -1.14%
OC(CBr)CN1CCCCC1 (stereo not given) 0.573%
O=C(COC(=O)C1(c2ccc(F)cc2)CCCC1)N1CCNC1=O -1.05%
CCC(=O)N1CCCC1(C)C(=O)Nc1ccc2c(c1)CCN2C(C)=O (stereo not given) -1.31%
COC(=O)c1ccc2nc(C3CCCCC3)c(Cc3cccc(F)c3)n2c1 -13.5%
O=C(NCc1cccnc1)Nc1ccccc1F -1.06%
CN(C)S(=O)(=O)c1cccc(NC(=O)COC(=O)C2(c3ccccc3F)CCCC2)c1 0.268%
COc1ccc(C(=O)OCC(=O)Nc2ccc3[nH]c(=O)[nH]c3c2)c(OC)c1OC -5.3%
COCCNC(=O)c1cc2c(Br)ccc(Br)c2nc1N -6.95%
Cc1ccc(OCC(=O)Nn2cnc3ccccc32)cc1 1.25%
O=C(Nc1ccccc1)c1ccccc1OCc1ccccc1 -4.41%
O=C(CN1CCOCC1)Nc1c2c(nc3c1CCC3)CCC2 -0.252%
CCn1c(=O)c(C(=O)NCc2ccc3c(c2)OCO3)c(O)c2ccccc21 -2.41%
COc1ccccc1NC(=O)CN1CCN(S(=O)(=O)c2ccc(Br)cc2)CC1 -12.3%
Cc1ccc(Cc2c(-c3ccc(Cl)cc3)nc3c4ccccc4ccn23)cc1 49.9%
CC[C@@H]1CC2=C(C(=O)OC(C)(C)O2)[C@@H](CC)O1 -1.94%
COCCNc1nc(-c2ccccc2)nc2c1oc1ccccc12 -0.339%
Nc1nc(CSc2nnnn2-c2ccccc2)nc(Nc2ccccc2)n1 -2.32%
CC(O)(c1cccc(F)c1)c1nc(-c2ccc3c(c2)OCO3)cs1 (stereo not given) -7.59%
CN(CCc1ccccn1)C1CCCN(S(=O)(=O)c2ccccc2Cl)C1 (stereo not given) -2.82%
COc1ccccc1-c1cc(NC(C)=O)c2ncc(-c3ccc(F)cc3)n2c1 4.69%
COc1cccc(C(NC(C)=O)c2nc(-c3ccccc3OC)cs2)c1 (stereo not given) -2.87%
CN(Cc1ccccc1)C(=O)c1cc2c(=O)n(C)c3ccccc3c2s1 -25.1%
COc1ccc2c(c1)c1ncn(Cc3ccccn3)c(=O)c1n2C 4.35%
O=[N+]([O-])c1cccc2ncccc12 -1.58%
CC(C)(C)c1nc2ccccc2c(=O)n1N1C(=O)c2ccccc2C1=O -0.149%
Cc1cc(C)cc(C(=O)NCCN2CCOCC2)c1 0.816%
CC(=O)c1ccc(Nc2nc(C(N)c3ccccc3Cl)cs2)cc1 (stereo not given) -11.1%
C[C@@H]1CN([C@H](C)CO)C(=O)CCCn2nncc2CO[C@@H]1CN(C)S(=O)(=O)c1cccc(C#N)c1 -4.62%
CC(C)(C)c1ccc(OCC(=O)N2CCC(c3nc4ccccc4s3)CC2)cc1 0.0567%
O=c1c2[nH]c3ccc(Cl)cc3c2ncn1Cc1ccccn1 -14.7%
O=C(Nc1ccc(Cl)cc1)c1csc([C@H]2C[C@H](O)[C@@H](CO)O2)n1 0.0111%
COc1ccc(S(=O)(=O)N2CCCCC2c2cc(C(=O)NCc3ccc(F)cc3)no2)cc1 (stereo not given) 0.0963%
O=C(NCc1ccccn1)[C@@H]1CCCN1C(=O)[C@@H]1CCCN1C(=O)c1ccccc1 2.16%
COC(=O)c1ccc2nc(-c3ccc(F)cc3)c(Cc3ccc(C)cc3)n2c1 -16.6%
Cn1ncc(Br)c1C(=O)NCc1cccs1 2.03%
CC(Oc1ccccc1[N+](=O)[O-])C(=O)N/N=C/c1ccoc1 (stereo not given) -3.01%
Cc1cc[n+](C2CCCCC2)cc1 -7.91%
COc1cc(CNc2ncnc3c2ncn3[C@H]2CN(Cc3cccs3)C[C@@H](CO)O2)cc(OC)c1OC -1.33%
COc1ccc(C(C#N)=C2C=CC(=NO)c3ccccc32)cc1 1.66%
Cc1ccccc1NC(=O)c1ccc(COc2ccc3c(C)cc(=O)oc3c2)cc1 -26%
CC1(C)C=Cc2c(ccc(C(=O)/C=C/c3ccccc3)c2O)O1 -7.63%
Cc1ccc(-n2ncc3c(N4CCC(C(N)=O)CC4)ncnc32)cc1 4.6%
CC1=C(C(=O)N(C(C)C)C(C)C)CC(CC(=O)NCC2CCCCC2)C(=O)N1Cc1ccccc1 (stereo not given) 1.72%
CCCc1cc(=O)oc2c(C)c(OCC(=O)Nc3ccccn3)ccc12 4%
CC(C)n1c(CN2CCN(Cc3ccccc3)CC2)nc2ccccc21 -1.63%
Cc1ccc(Cc2c(-c3ccco3)nc3ccc(Cl)cn23)cc1 -11.6%
CC(=O)Nc1cc(C(=O)NCc2ccc(F)cc2Cl)ccc1Sc1ccc(Cl)cc1 -9.43%
C#CCN(C[C@@H]1[C@@H](OC(=O)NC2CC2)[C@@H](OC(=O)NC2CC2)Cn2c(=O)ccc(=O)n21)S(=O)(=O)c1ccc(C)cc1 -0.219%
N#CCCN(C(=O)Nc1ccc(Cl)c(Cl)c1)C1CCCCC1 -2.9%
O=C(NNc1nc(N2CCCC2)nc(N2CCCC2)n1)c1ccccc1 0.913%
CCOC(=O)c1c(C)c(C(=O)NCCc2ccc(S(N)(=O)=O)cc2)c(C)n1CC -24.6%
CC(=O)NC(c1cccc(F)c1)c1nc(-c2cccc(F)c2)cs1 (stereo not given) -1.82%
FC(F)(F)COc1nc(N2CCCCC2)nc(N2CCNCC2)n1 0.515%
COc1ccc2c(CN3CCN(S(=O)(=O)c4cccs4)CC3)cc(=O)oc2c1 -14.2%
CC(C)C1CCN(C(=O)C2CCC(=O)N(C3CCCCCC3)C2)CC1 (stereo not given) 1.03%
CC1=C(C(=O)N(C(C)C)C(C)C)CC(CC(=O)NCCCCc2ccccc2)C(=O)N1CCC1=CCCCC1 (stereo not given) -0.51%
Cc1cc(NC(C)C)n2c(nc3ccccc32)c1C#N -1.59%
CCOCCCNc1c(CC)c(C)c(C#N)c2nc3ccccc3n12 -12.5%
Clc1ccccc1SCc1nc2ccccc2[nH]1 -2.24%
COc1ccc(/C=N/NC(=O)CNC(=O)c2ccc(S(=O)(=O)N3CCCC3)cc2)c(OC)c1 -0.301%
O=C(Cn1nc(C(F)(F)F)c2c1CCC2)NCc1ccc(F)cc1 -1.32%
CC(C)Cc1ccc(-c2cc3nc(NCc4cccc(Cl)c4)ccn3n2)cc1 5.03%
C(=Nc1ccc(/C=C/c2ccnc3ccccc23)cc1)c1cc2c3c(c1)CCCN3CCC2 -19.7%
Nc1ccccc1-c1nc2ccncc2[nH]1 3.69%
CCN(Cc1ccccc1)C(=O)c1cn(-c2cccc(OC)c2)c(=O)c2ccccc12 -15%
CC1(C(=O)Nc2ccccc2Br)CCN1C(=O)CC1CC1 (stereo not given) -0.604%
COc1ccccc1C(=O)Nc1ccc(NC(=O)c2ccco2)c(C)c1 1.84%
CN1CCN(c2ccc3c(c2)OC[C@H](Cc2ccccc2)NS3(=O)=O)CC1 -0.119%
CC(=O)OCC(C)n1c(=O)c2ccccc2n1C(C)=O (stereo not given) 7.13%
COc1ccc(OCCCCN2CCC(C)CC2)cc1 -0.0749%
CS(=O)c1ccc(/C=C2\C=Cc3ccccc32)cc1 (stereo not given) 2.41%
Cc1nn(-c2nc(-c3ccccc3)cc(C(F)(F)F)n2)c(C)c1Cl -2.43%
COc1ccc(CCN(Cc2cc3cccc(C)c3[nH]c2=O)C(=O)N2CCCC2)cc1OC -26.6%

Potency, active:
CCCC1OC23CCCCC2C(C#N)(C#N)C1(C#N)C(=N)O3 (stereo not given) 20 µM
Cc1ccc(N2CC(C(=O)N3CCC4(CC3)CC(=O)c3ccccc3O4)CC2=O)cc1C (stereo not given) 28.2 µM
CCCOC(=O)Cc1c(O)c2ccccc2[nH]c1=O 25.1 µM
CCC(=O)Nc1c(S(=O)(=O)c2ccccc2)c2nc3ccccc3nc2n1Cc1ccccc1 14.1 µM
CC1=C2C(=O)OC(c3ccoc3)C2(C)CCC1 (stereo not given) 25.1 µM
O=C(Nc1ccc2nc(SCC(=O)N3CCCc4ccccc43)sc2c1)c1ccc(Cl)cc1 10 µM
COc1ccc(N2C(=O)c3cccc4cccc(c34)C2=O)nn1 15.8 µM
Cc1ccc(-c2ccc(=O)n(CC(=O)NCCCN3CCCCC3)n2)cc1 14.1 µM
O=C(/C=C/c1cccs1)NCc1cccnc1 35.5 µM
CN1CCN(c2oc(-c3ccc(COc4ccc(Cl)cc4)o3)nc2C#N)CC1 35.5 µM
COc1cc(N)c(Cl)cc1C(=O)OCC(=O)c1ccc2c(c1)NC(=O)CO2 14.1 µM
CC(C)n1c(-c2cccs2)nc2ccccc21 3.98 µM
O=C(CCC1CCCN(C(=O)c2ccc(F)c(F)c2)C1)N1CCN(c2ccccn2)CC1 (stereo not given) 17.8 µM
COc1ccc(-c2nc(SCC(=O)N3CCOCC3)n[nH]2)cc1 15.8 µM
CCOC(=O)N1CCC(NC(=O)C(C)n2c3ccccc3c3cnn(C)c(=O)c32)CC1 (stereo not given) 28.2 µM
CCN(CC)c1nn2c(=O)c(C(=O)NCCc3ccccc3)cnc2s1 28.2 µM
Cc1nc(-c2ccccc2)sc1-c1nc(-c2ccccc2)ncc1S(=O)(=O)c1ccccc1 31.6 µM
[O-][n+]1onc2c1CCc1[nH]c(-c3ccccc3)nc1-2 28.2 µM
O=C(Cc1cccc2ccccc12)Nc1ccc2oc(-c3ccccc3)nc2c1 20 µM
CCn1c2ccccc2c2cc(NC(=O)C/C(C)=N/NC(=O)c3ccccc3N)ccc21 14.1 µM
